{
  "source": "paper PMC11006913",
  "note": "Substitutions are numbered along the chain they refer to.",
  "data": [
    {"target": "T1, SIX6 (Homo sapiens, UniProt O95475 114-200, L143I)", "T1 sequence": "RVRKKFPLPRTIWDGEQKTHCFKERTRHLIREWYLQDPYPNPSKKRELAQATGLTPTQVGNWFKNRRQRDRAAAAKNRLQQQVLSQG", "test": "PBM; 200 nM protein, PBS", "settings": "dsDNA, one strand shown", "values": [
      {"sequence": "ATCTATAC", "binding signal": "10.4 upbm affinity estimate (log intensity, higher = more binding, comparable within an allelic series)"},
      {"sequence": "ATATACCC", "binding signal": "10.4 upbm affinity estimate (log intensity, higher = more binding, comparable within an allelic series)"},
      {"sequence": "ATATACTC", "binding signal": "10.4 upbm affinity estimate (log intensity, higher = more binding, comparable within an allelic series)"}
    ]},
    {"target": "T2, PAX4 (Homo sapiens, UniProt O43316 9-242, F177V)", "T2 sequence": "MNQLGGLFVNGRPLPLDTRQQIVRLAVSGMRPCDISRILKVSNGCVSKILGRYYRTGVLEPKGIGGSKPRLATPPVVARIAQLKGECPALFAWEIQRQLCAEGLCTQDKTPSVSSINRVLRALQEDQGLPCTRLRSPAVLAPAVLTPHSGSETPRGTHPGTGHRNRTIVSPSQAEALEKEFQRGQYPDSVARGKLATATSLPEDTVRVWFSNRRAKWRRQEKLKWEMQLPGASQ", "test": "PBM; 200 nM protein, PBS", "settings": "dsDNA, one strand shown", "values": [
      {"sequence": "TTAGTCAA", "binding signal": "10.1 upbm affinity estimate (log intensity, higher = more binding, comparable within an allelic series)"},
      {"sequence": "GAATTGAA", "binding signal": "10.1 upbm affinity estimate (log intensity, higher = more binding, comparable within an allelic series)"},
      {"sequence": "CCAATCAG", "binding signal": "9.65 upbm affinity estimate (log intensity, higher = more binding, comparable within an allelic series)"},
      {"sequence": "CCACGTTA", "binding signal": "10.1 upbm affinity estimate (log intensity, higher = more binding, comparable within an allelic series)"},
      {"sequence": "AATTGCGA", "binding signal": "9.91 upbm affinity estimate (log intensity, higher = more binding, comparable within an allelic series)"},
      {"sequence": "GTTAACCA", "binding signal": "9.85 upbm affinity estimate (log intensity, higher = more binding, comparable within an allelic series)"},
      {"sequence": "ACTGATGC", "binding signal": "9.94 upbm affinity estimate (log intensity, higher = more binding, comparable within an allelic series)"},
      {"sequence": "ACTAACTA", "binding signal": "10.1 upbm affinity estimate (log intensity, higher = more binding, comparable within an allelic series)"},
      {"sequence": "AATAACGG", "binding signal": "10 upbm affinity estimate (log intensity, higher = more binding, comparable within an allelic series)"}
    ]},
    {"target": "T3, PAX4 (Homo sapiens, UniProt O43316 9-242, F177Y)", "T3 sequence": "T2 sequence with V169Y", "test": "PBM; 200 nM protein, PBS", "settings": "dsDNA, one strand shown", "values": [
      {"sequence": "ATTTTGGA", "binding signal": "10 upbm affinity estimate (log intensity, higher = more binding, comparable within an allelic series)"},
      {"sequence": "TTAGTCAA", "binding signal": "10.2 upbm affinity estimate (log intensity, higher = more binding, comparable within an allelic series)"},
      {"sequence": "AAAACCAT", "binding signal": "9.98 upbm affinity estimate (log intensity, higher = more binding, comparable within an allelic series)"},
      {"sequence": "ATCTATAC", "binding signal": "10.4 upbm affinity estimate (log intensity, higher = more binding, comparable within an allelic series)"},
      {"sequence": "CCAATCAG", "binding signal": "9.83 upbm affinity estimate (log intensity, higher = more binding, comparable within an allelic series)"},
      {"sequence": "CCACGTTA", "binding signal": "10.1 upbm affinity estimate (log intensity, higher = more binding, comparable within an allelic series)"},
      {"sequence": "AATTGCGA", "binding signal": "10 upbm affinity estimate (log intensity, higher = more binding, comparable within an allelic series)"},
      {"sequence": "GTTAACCA", "binding signal": "9.89 upbm affinity estimate (log intensity, higher = more binding, comparable within an allelic series)"},
      {"sequence": "ACTGATGC", "binding signal": "10 upbm affinity estimate (log intensity, higher = more binding, comparable within an allelic series)"},
      {"sequence": "ACTAACTA", "binding signal": "10.1 upbm affinity estimate (log intensity, higher = more binding, comparable within an allelic series)"},
      {"sequence": "AATAACGG", "binding signal": "10.1 upbm affinity estimate (log intensity, higher = more binding, comparable within an allelic series)"}
    ]},
    {"target": "T4, PAX4 (Homo sapiens, UniProt O43316 9-242, R227W)", "T4 sequence": "T2 sequence with V169F, R219W", "test": "PBM; 200 nM protein, PBS", "settings": "dsDNA, one strand shown", "values": [
      {"sequence": "TTAGTCAA", "binding signal": "10.2 upbm affinity estimate (log intensity, higher = more binding, comparable within an allelic series)"},
      {"sequence": "GAATTGAA", "binding signal": "10.1 upbm affinity estimate (log intensity, higher = more binding, comparable within an allelic series)"},
      {"sequence": "AAAACCAT", "binding signal": "10.1 upbm affinity estimate (log intensity, higher = more binding, comparable within an allelic series)"},
      {"sequence": "CCAATCAG", "binding signal": "9.74 upbm affinity estimate (log intensity, higher = more binding, comparable within an allelic series)"},
      {"sequence": "CCACGTTA", "binding signal": "10.2 upbm affinity estimate (log intensity, higher = more binding, comparable within an allelic series)"},
      {"sequence": "AATTGCGA", "binding signal": "10.1 upbm affinity estimate (log intensity, higher = more binding, comparable within an allelic series)"},
      {"sequence": "GTTAACCA", "binding signal": "9.96 upbm affinity estimate (log intensity, higher = more binding, comparable within an allelic series)"},
      {"sequence": "ACTGATGC", "binding signal": "10 upbm affinity estimate (log intensity, higher = more binding, comparable within an allelic series)"},
      {"sequence": "ACTAACTA", "binding signal": "10.2 upbm affinity estimate (log intensity, higher = more binding, comparable within an allelic series)"},
      {"sequence": "AATAACGG", "binding signal": "10.1 upbm affinity estimate (log intensity, higher = more binding, comparable within an allelic series)"},
      {"sequence": "CGTTATGC", "binding signal": "9.97 upbm affinity estimate (log intensity, higher = more binding, comparable within an allelic series)"}
    ]}
  ]
}
